Data on 45 compounds can be found in PubChem BioAssay AID1851 (National Center for Advancing Translational Sciences (NCATS), 2009).

“And” between values parts separate entries of the source, which are not always exact repeats. Equal values may be shown once. Hit rate of the full screen: of about 16,000 compounds, about 2,600 (16%) were called active. Another 20% or so got no clear call; they are omitted. Calls come from the whole dose curve; as a rule, active = well fitted curve in the direction sought with a large enough effect; inconclusive = small, poorly fitted or top-dose-only effect, or effect the other way; inactive = no such curve, though single readings can be large or run the other way. The list comes from a sample in which actives are over-represented; it also holds similar structures and randomly drawn compounds. A structure can be active in one record and inactive in another.
% is set by controls: 0 for no effect and ±100 for the full control effect.

Chain of Cytochrome P450 2D6 (Homo sapiens) (P10635 whole entry, looked up): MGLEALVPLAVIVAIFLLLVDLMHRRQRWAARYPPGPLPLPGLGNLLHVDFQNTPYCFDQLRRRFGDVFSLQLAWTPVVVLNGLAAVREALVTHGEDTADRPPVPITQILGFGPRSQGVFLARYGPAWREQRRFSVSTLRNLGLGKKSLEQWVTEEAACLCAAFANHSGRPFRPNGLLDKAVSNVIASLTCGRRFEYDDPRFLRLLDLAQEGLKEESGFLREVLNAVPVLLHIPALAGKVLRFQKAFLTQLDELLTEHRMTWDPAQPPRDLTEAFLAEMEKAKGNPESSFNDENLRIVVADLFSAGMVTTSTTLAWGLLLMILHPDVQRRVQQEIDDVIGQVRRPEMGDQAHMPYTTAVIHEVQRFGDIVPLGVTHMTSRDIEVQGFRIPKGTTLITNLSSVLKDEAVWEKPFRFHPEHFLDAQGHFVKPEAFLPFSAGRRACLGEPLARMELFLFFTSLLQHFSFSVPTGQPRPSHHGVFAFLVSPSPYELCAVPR

The assay has as its target Cytochrome P450 2D6 (Homo sapiens) (UniProt P10635). As to the kind of experiment: Cytochrome panel assay with activity outcomes. The conditions noted are these: recombinant CYP, pro-luciferin dealkylation, luminescence, p450-cyp2d6; series mostly up to 57.1 µM; activity, negative = inhibition: at the top concentration. The protocol:
The P450 gene superfamily is involved in the metabolism and clearance of xenobiotics. This assay used various human CYP P450 isozymes to measure the dealkylation of various pro-luciferin substrates to luciferin. The luciferin is then measured by luminescence after the addition of a luciferase detection reagent. Pro-luciferin substrate concentration in the assay was equal to its KM for its CYP P450 isozyme. Inhibitors and some substrates limit the production of luciferin, and decrease measured luminescence.
NCGC Assay Protocol Summary:
1, Reagent, 2 uL, Isozyme and Pro-Luciferin
2, Library compounds, 23 nl, 40 uM to 0.24 nM dilution series
3, Controls, 23 nl, Isozyme specific inhibitor
4, Reagent, 2 uL, NADPH regeneration solution
5, Incubation time, 60 min, Isozyme specific temperature
6, Reagent, 4ul, Detection reagent
7, Incubation time, 20 min, Isozyme specific temperature
8, Detection, 1 sec, ViewLux luminescent read
The luciferase-based P450-GloTM Screening Systems were obtained from Promega (Madison, WI) for CYP 1A2 (V9770), CYP 2C9 (V9790), CYP2 C19 (V9880), CYP 2D6 (V9890), and CYP 3A4 Luciferin-PPXE (V9910) and were adapted for 1,536-well microplates and an automated protocol. The control compounds furafylline for 1A2 (F124), sulfaphenazole for CYP 2C9 (S0758), ketoconazole for CYP 2C19 (K1003), quinidine for 2D6 (Q3625), and ketoconazole for 3A4 (K1003) were purchased from Sigma Aldrich (St. Louis, MO). Recombinant P450 enzymes were obtained from baculovirus constructs expressed in insect cells (BD/Gentest).
Medium-binding white solid Kalypsys plates used. Mixtures kept on ice. 1A2: 10 nM 1A2, 100 uM Luc-ME, 100 mM KPO4; 2C9: 10 nM 2C9, 100 uM Luc-H, 25 mM KPO4; 2C19: 5 nM 2C19, 10 uM Luc-H EGE, 50 mM KPO4; 2D6: 5 nM 2D6, 30 uM Luc-ME EGE, 100 mM KPO4; 3A4: 10 nM, 25 uM Luc-PPXE. All amounts are reflected in their final concentration, working concentration is 2x.
NADPH regeneration solution: 1.3 mM NADP+, 3.3 mM glucose-6-phosphate, 3.3 mM MgCl2, 0.4 U/mL glucose-6-phosphate dehydrogenase for all isozymes, 200 mM KPO4 for 3A4. Mixture prepared at RT but kept on ice during automated run.
RT incubation in auxilliary plate hotel for 1A2, 2D6, and 3A4; 37C for 2C9 and 2C19.
Keywords: P450, CYP1A2, CYP2C19, CYP2C9, CYP2D6, CYP3A4, Luciferase, MLSMR, MLSCN, NIH Roadmap, qHTS, NCGC
The AC50 is the midpoint of the concentration-response curve, whichever way the signal moves. In the case of `COCCn1c(SCc2nc3sc(C(=O)OC)c(C)c3c(=O)[nH]2)nc2ccccc21`, the AC50 is 10000 nM (active).

Consider `CCN(CC)C(=O)N[C@@H]1C[C@H]2c3cccc4[nH]cc(c34)C[C@@H]2N(C)C1`, for which the half-maximal activity concentration (AC50) is 15.8 nM (active) and 10 nM (active).

Consider `COc1ccc(NC(=O)N2CCCC3(CCN(C(=O)Oc4ccccc4)CC3)C2)cc1`, for which the “activity, negative = inhibition” value is -1.09% (inactive).

On to `N#Cc1ccc(CN2CC[C@@]3(CCCNC3)C2)cc1`, for which the “activity, negative = inhibition” value was -9.13% (inactive).

Take `CC1(C)CCC(C)(C)c2c1ccc(O)c2Cc1c(O)ccc2c1C(C)(C)CCC2(C)C`: the activity, negative = inhibition was 4.74% [at 11.4 µM] (inactive).

Turning to `CN1[C@@H]2CC[C@H]1CC(NC(=O)c1nn(C)c3ccccc13)C2` (stereo not given in full), the “activity, negative = inhibition” value was -2.33% (inactive).

In the case of `Nc1ccccc1O.O.O=C(O)[C@H]1[O][Sb][O][C@H]1C(=O)O`, the “activity, negative = inhibition” value is -5.13% [at 11.4 µM] (inactive).

As for `O=S(=O)(O)/C(=C\c1ccccc1)c1ccccc1` (tested in a mixture with another compound), the activity, negative = inhibition was -7.27% [at 11.4 µM] (inactive).

As to `Cc1ccc(-c2nc3ccccc3c(=O)n2-c2ncccc2C)cc1`, the “activity, negative = inhibition” value is -10.4% (inactive).

As for `C[C@@H]1O[C@H](O[C@@H]2C[C@@H](O)[C@]3(CO)[C@H]4[C@H](O)C[C@]5(C)[C@@H](C6=CC(=O)OC6)CC[C@@]5(O)[C@@H]4CC[C@]3(O)C2)[C@@H](O)[C@H](O)[C@H]1O`, the half-maximal activity concentration (AC50) was 50.1 nM (active).

Consider `N#Cc1cccc(NC(=O)N2CCCC3(CCN(C(=O)Oc4ccccc4)CC3)C2)c1`, for which the “activity, negative = inhibition” value was -9.57% (inactive).

Consider `CN1[C@@H](CC(=O)c2ccccc2)CCC[C@@H]1C[C@@H](O)c1ccccc1`, for which the concentration at half-maximal activity (AC50) is 79.4 nM (active).

With `CCC12CN3CC(CC)(CN(C1)C3c1cccnc1)C2=O` (stereo not given), the “activity, negative = inhibition” value is -5.29% (inactive).

Consider `O=P(O)(O)C(Cl)(Cl)P(=O)(O)O`, for which the AC50 entry was “inactive”.

On to `C[C@@]12CC[C@H]3[C@@H](CC[C@@H]4C[C@H](O)CC[C@]43C)[C@H]1CC[C@H]2O`, for which the “activity, negative = inhibition” value is 6.56% (inactive).

As to `S=C=Nc1cccc(C2(N3CCCCC3)CCCCC2)c1`, the AC50 was 10000 nM (active).

As to `CCCCc1nc2ccccc2c(=O)n1-c1ccccc1[N+](=O)[O-]`, the “activity, negative = inhibition” value was -22.1% (inactive).

With `CCCCN(CCCC)CCC(O)c1cc2c(Cl)cc(Cl)cc2c2cc(C(F)(F)F)ccc12` (stereo not given), the AC50 is 3980 nM (active).

`O=C(Nc1cccc(C(F)(F)F)c1)c1cccn(Cc2ccc3c(c2)OC(F)(F)O3)c1=O`: the “activity, negative = inhibition” value is 11.6% (inactive).

Take `CC(C)C12CN3CC(C(C)C)(CN(C1)C3c1cccnc1)C2=O` (stereo not given): the “activity, negative = inhibition” value was -8.2% (inactive).

As to `C[C@@H]1OC=C2[C@@H](O)[C@H]3O[C@H]3C(=O)[C@@]23[C@H]1[C@H]1C2=C([C@@H](O)[C@H]4O[C@@H]4C2=O)[C@@H]3O[C@@H]1C`, the “activity, negative = inhibition” value is 1.81% [at 11.4 µM] (inactive).

Turning to `CC1(C)CCC2=C(O1)c1ccccc1C(=O)C2=O`, the AC50 is 15800 nM (active).

Consider `C[C@@]12CC[C@@H]3[C@H](CCC4=CC(=O)CC[C@]43C)[C@@H]1CC[C@@H]2C(=O)COS(=O)(=O)c1ccc(Br)cc1`, for which the activity, negative = inhibition was 3.29% [at 11.4 µM] (inactive).

On to `CC1=C(CC[C@H](C)CO)O[C@@H]2C[C@@H]3[C@H]4CC[C@H]5C[C@@H](O)CC[C@]5(C)[C@@H]4CC(=O)[C@@]3(C)[C@@H]12`, for which the “activity, negative = inhibition” value was -3.67% [at 11.4 µM] (inactive).

For the compound `O=C(c1ccccc1F)c1cn(CC(=O)N2CCOCC2)c2ccccc12`, the “activity, negative = inhibition” value is -6.53% (inactive).

Turning to `Cc1o[nH]c(=O)c1C[C@H](N)C(=O)O`, the AC50 result was “inactive and 15.8 µM (active)”.

Consider `CCN(CC)C(=O)N[C@H]1C[C@H]2c3cccc4[nH]cc(c34)C[C@@H]2N(C)C1`, for which the half-maximal activity concentration (AC50) was 39.8 nM (active).

Consider `COc1cc(CCN)ccc1O`, for which the “activity, negative = inhibition” value is -0.172% (inactive).

As to `N=C(N)c1ccc(-c2ccc(-c3ccc(C(=N)N)cc3)o2)cc1`, the activity, negative = inhibition was 11.8% [at 11.4 µM] (inactive).

On to `COC(=O)Nc1nc2ccc(C(=O)c3cccs3)cc2[nH]1`, for which the “activity, negative = inhibition” value was -5.24% [at 25.6 µM] (inactive).

As for `CN1[C@@H](C[C@@H](O)c2ccccc2)CCC[C@@H]1C[C@H](O)c1ccccc1`, the concentration at half-maximal activity (AC50) was 631 nM (active).

As to `CCS(=O)(=O)Nc1cccc(C(=C2CCCCC2)c2cnc[nH]2)c1`, the AC50 is 7940 nM (active).

For the compound `C[N+]1(C)C2CC[C@H]1CC(OC(=O)[C@@H](CO)c1ccccc1)C2` (stereo not given in full), the activity, negative = inhibition was 12% [at 11.4 µM] (inactive).

Consider `COc1ccc2cc1Oc1ccc(cc1)C[C@H]1c3cc(c(OC)cc3CCN1C)Oc1c(OC)c(OC)cc3c1[C@@H](C2)N(C)CC3`, for which the “activity, negative = inhibition” value was -16.9% [at 11.4 µM] (inactive).

On to `C[C@H](c1ccccc1)N1CCN([C@@H](C)c2ccccc2)CC1`, for which the half-maximal activity concentration (AC50) was 63.1 nM (active).

In the case of `C[C@@H]1O[C@@H](O[C@H]2C[C@@H](O)[C@@]3(CO)[C@H]4[C@H](O)C[C@]5(C)[C@@H](C6=CC(=O)OC6)CC[C@]5(O)[C@H]4CC[C@@]3(O)C2)[C@@H](O)[C@H](O)[C@H]1O`, the “activity, negative = inhibition” value was -4.25% [at 11.4 µM] (inactive).

Regarding `CNCCCc1ccccc1`, the “activity, negative = inhibition” value was -18.3% (inactive).

On to `c1ccc(N2CC[C@@]3(CCCNC3)C2)nc1`, for which the “activity, negative = inhibition” value is -1.61% (inactive).

With `O=C(c1ccccc1F)c1cn(Cc2ccccc2)c2ccccc12`, the “activity, negative = inhibition” value was -20.1% (inactive).

Take `CC[C@@](O)(C(=O)O)c1cc2n(c(=O)c1CO)Cc1cc3ccccc3nc1-2`: the activity, negative = inhibition was 10.4% [at 11.4 µM] (inactive).

As for `N[C@H](Cc1o[nH]c(=O)c1Cl)C(=O)O`, the half-maximal activity concentration (AC50) was 158 nM (active).

Take `C[C@@H]1[C@@H](C)N1C[C@H](O)Cn1ccnc1[N+](=O)[O-]` (stereo not given in full): the activity, negative = inhibition is 4.54% [at 11.4 µM] (inactive).

As for `CC(C)[C@@]1(NC(=O)[C@@H]2C[C@H]3c4cccc5[nH]cc(c45)C[C@@H]3N(C)C2)O[C@@]2(O)[C@H]3CCCN3C(=O)[C@H](Cc3ccccc3)N2C1=O`, the “activity, negative = inhibition” value was -17.1% (inactive).

On to `C[C@@H](N)Cn1ccc2cc(F)c(Cl)cc21`, for which the “activity, negative = inhibition” value is -5.27% (inactive).

For the compound `CC(O)(CS(=O)(=O)c1ccccc1)C(=O)Nc1cccc(C(F)(F)F)c1` (stereo not given), the “activity, negative = inhibition” value is -1.04% (inactive).
